# Assay results published in PMC7826789 (International Journal of Molecular Sciences, 2021).
# Tested on: NUAK1
row,SMILES,Kinases covered
1,CCC(=O)Nc1cccc(Oc2nc(Nc3ccc(N4CCN(C)CC4)cc3OC)ncc2Cl)c1 [WZ4003],NUAK1
2,CN1C(=O)c2ccccc2N(C)c2nc(Nc3cnn(C4CCNCC4)c3)ncc21 [XMD-17-51],NUAK1
3,Cc1nc(Nc2cnn(C3CCNCC3)c2)nc2c1N(C)C(=O)c1cc3ccccc3cc1N2C [HTH-01-015],NUAK1

# Tested on: PDGFRA
row,SMILES,Kinases covered
1,COc1cc2nccc(Nc3ccc(OCc4ccc(NC(C)=O)cc4)cc3)c2cc1OC [GW440135],PDGFRA
2,Cc1cnc(N)c(/C=C/c2cncc(C(=O)NCCc3ccc(Cl)cc3Cl)c2)c1 [GSK190937],PDGFRA
3,Nc1ncnc2occ(-c3ccc(NC(=O)Nc4cc(C(F)(F)F)ccc4F)cc3)c12 [GW770249X],PDGFRA
4,O=C(Nc1ccccc1)Nc1cccc(Oc2ccc3nccn3n2)c1 [TPKI-39],PDGFRA
5,COc1cc2ncn(-c3cc(O[C@H](C)c4ccccc4Cl)c(C(N)=O)s3)c2cc1OC [GSK237701A],PDGFRA
6,Cn1ccc2ncnc(Oc3ccc(NC(=O)Nc4ccccc4)cc3)c21 [TPKI-69],PDGFRA
